High-throughput results deposited in PubChem BioAssay by ICCB-Longwood Screening Facility, Harvard Medical School.
AID504770 – E. coli YBA685 growth inhibition, screen for V. cholerae RctB inhibitors | E. coli YBA685 rctB-dependent plasmid, OD600 growth, 3 h; active compounds read low | 130,000 compounds, 0.27% hits | z-score (test concentration not listed) | AID 504770; in the data active = z-score below about -2, passing the limit was not always enough
MenB inh – Mtb MenB enzyme inhibition; P9WNP5; MenB enzyme assay, absorbance read-out; inhibition, % (no concentration beside the values); 100,000 compounds, 0.43% hits; AID 540299; in the data active = inhibition above about 21%, passing the limit was not always enough
PV pol inh – poliovirus RNA polymerase inhibition | poliovirus polymerase elongation, fluorescence polarization; active compounds read low | 150,000 compounds, 0.66% hits | P03300 | % elongation, % (compound at 16.7 µg/mL) | AID 588519; in the data active = % elongation below about 90%
Target sequence (P03300 1749-2209 limits assumed): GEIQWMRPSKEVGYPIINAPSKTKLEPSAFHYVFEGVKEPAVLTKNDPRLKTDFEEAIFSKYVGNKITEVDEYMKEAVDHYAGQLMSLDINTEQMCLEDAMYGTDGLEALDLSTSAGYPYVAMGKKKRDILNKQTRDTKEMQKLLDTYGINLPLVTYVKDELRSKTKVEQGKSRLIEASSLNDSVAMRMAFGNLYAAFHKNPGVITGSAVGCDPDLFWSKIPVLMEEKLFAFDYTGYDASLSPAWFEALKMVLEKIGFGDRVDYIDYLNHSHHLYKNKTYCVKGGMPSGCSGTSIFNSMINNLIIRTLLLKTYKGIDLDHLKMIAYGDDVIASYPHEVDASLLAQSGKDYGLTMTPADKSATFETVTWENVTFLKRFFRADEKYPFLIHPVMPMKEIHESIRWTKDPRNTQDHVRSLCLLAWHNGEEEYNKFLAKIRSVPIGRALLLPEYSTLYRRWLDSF
Mtb MbtI inh – blocks the Mycobacterium tuberculosis siderophore enzyme MbtI. purified MbtI enzyme, fluorescence intensity read-out. inhibition, % (concentration not given with the values). 100,000 compounds, 0.89% hits. AID 493033; in the data active = inhibition mostly above about 56%, no sharp cut-off; inactive = mostly below about 77%
A number is an active result; i = inactive; nt = no result shown; ! = not active in a repeat. The list is not random: actives were taken first. Their share in the collection is about 1.5%.

SMILES	AID504770	MenB inh	PV pol inh	Mtb MbtI inh
CCOC(=O)c1c(NC(=O)c2cc(-c3ccccc3OC)on2)sc(C)c1C	nt	nt	73	nt
COc1ccc(C=C2C(=O)N(C)C(=S)N(C)C2=O)c(C)c1	i	i	i	i
COc1ccc(C2C(C#N)=C(N)SC3C(=O)N(c4ccc(Br)cc4)C(=O)C32)cc1 (configuration not stated)	i	i	77.0	nt
CCCCC(=O)Nc1nn2c(-c3cccc(C)c3)nnc2s1	i	i	i	i
COc1ccc(C=C2C(=O)NC(=S)NC2=O)cc1	i	i	i	97
C[CH2][Hg][S]c1ccccc1C(=O)O	-5.4	i	i	i
O=c1cc(O)c2sc3nc(-c4ccco4)cc(C(F)(F)F)c3c2[nH]1	i	i	i	i
CN(CC(=O)N1CCCC1=O)Cc1ccccc1	i	i	i	i
O=C(Cc1cnn(-c2ccccc2)c1)c1ccc(O)c(O)c1O	i	i	i	82
CC(C)(C)NC(=O)CCC1=NS(=O)(=O)c2ccccc2N1	i	i	i	i
O=C(c1ccccc1)c1ccc(C(=O)c2ccccc2)cc1	i	i	82	nt
COC(=O)C1=C(N)N(c2cccc(C(F)(F)F)c2)C2=C(C(=O)CCC2)C1c1ccccc1 (configuration not stated)	i	i	i	nt
Cc1ccccc1NC(=O)c1c(NC(=O)C(C)Oc2cccc(Cl)c2)sc2c1CCCC2 (configuration not stated)	nt	nt	87	nt
Cc1cc(CNC(C)c2cc3ccccc3o2)c(C)n1-c1cccc(S(=O)(=O)N2CCOCC2)c1 (configuration not stated)	i	i	i	i
Cc1[nH]n(-c2nc3ccccc3s2)c(=O)c1C	i	i	i	i
O=C(NCCN1CCN(c2cccc(Cl)c2)CC1)C1c2ccccc2C(=O)N2CCc3ccccc3C12 (configuration not stated)	i	i	i	i
N/C(=N\O)c1ccccn1	i	i	i	i
O=C(O)C1C2C=CC(C2)C1C(=O)Nc1cccc(Br)c1 (configuration not stated)	i	26	i	i
COc1ccc(C2=C(C)C(=O)N(Cc3ccc(C(=O)Nc4cccc(F)c4)cc3)S2(=O)=O)cc1	nt	nt	i	nt
N#CSc1ccc(N)cc1	i	nt	i	i
O=C(CSc1nc2ccccc2c(=O)n1Cc1ccc2c(c1)OCO2)NC1CCCCC1	i	nt	nt	nt
COc1cccc(OCC2COS(=O)O2)c1 (configuration not stated)	i	i	85	i
COc1ccc(N=C/C(Br)=C/c2ccccc2)cn1	i	nt	i	i
CCOC(=O)c1c(NC(=O)c2cc(CC)on2)sc(C)c1C	nt	nt	90	nt
O=C(COc1coc(CN2CCc3ccccc32)cc1=O)c1ccccc1	i	i	i	i
SMILES	AID504770	MenB inh	PV pol inh	Mtb MbtI inh
Cc1nn(C(C)CN)c(C)c1C (configuration not stated)	i	34.3	i	i
O=c1/c(=C\c2ccccc2)sc2nc3ccccc3n12	i	nt	i	i
Cn1ccccc1=S	i	i	i	i
O=c1[nH]c(=S)[nH]nc1Cc1ccc(Cl)c(Cl)c1	i	i	i	58
CCOC(=O)C1=C(C)NC(=O)CC1c1ccccc1C(F)(F)F (configuration not stated)	i	nt	nt	nt
NC1=NC(=Nc2ccccc2)c2ccccc21	i	nt	i	i
Cc1nc2ccc(I)cn2c1/C=N/NCCC#N	i	i	i	i
COc1ccc(CN(C)Cc2cccc(S(=O)(=O)N(C)C)c2)c(OC)c1OC	i	i	i	i
NCCSc1n[nH]c(=O)[nH]c1=O	i	i	i	i
CCOC(=O)c1c(NC(=O)/C(C#N)=C/c2ccc(OC)cc2)sc2c1CCC2	nt	nt	i	nt
O=C1C(Sc2ncn[nH]2)=C/C(=N/S(=O)(=O)c2cccs2)c2ccccc21	i	i	87	i
CCOC(=O)c1sc(CN2CCN(c3cccc(Cl)c3)CC2)nc1C	i	nt	nt	nt
COc1ccc(C2C3=C(CCCC3=O)NC3=C2C(=O)c2ccccc23)c(OC)c1OC (configuration not stated)	i	i	i	i
Cc1c(CCNC(=O)c2cc(S(=O)(=O)N(C)C)c(Cl)cc2Cl)c2ccccc2n1C	i	i	89	nt
Cc1cc(/C=C(\C#N)C(=O)OC(C)C)c(C)n1-c1cc(Cl)ccc1Cl	i	i	i	i
CCOc1ccc2c(c1)[nH]c(=S)n2C	i	i	i	78
CSc1nc(-c2ccco2)nn1S(C)(=O)=O	i	i	i	84.3
COc1ccc(C(=O)CSC2=NCCc3ccccc32)cc1	i	i	77	67
CCC(C)(C)c1nnc(N)s1	i	i	i	99
CCCNS(=O)(=O)c1ccc(OCC(=O)NCc2ccccn2)cc1	i	i	i	i
Cc1nc(-c2ccc(C(=O)O)cc2)cs1	i	28	i	i
Cc1ccc(NC(=O)Sc2ccc(Cl)cc2)cc1	i	i	i	57
C(=N\N1CCN(C(c2ccccc2)c2ccccc2)CC1)/c1cccnc1	i	i	i	i
